Results from PubChem BioAssay (NCATS).
Records with an inconclusive call do not appear. A number with no mark means an inactive call. Calls of active or inactive are those of the source. The call rests on the fitted dose curve.

Assay: S16 Schwann cell PMP22 intronic element beta-lactamase assay (AID 624044); further: nearly all actives have a fitted effect of over 15% in size;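 on ratio activity, negative = inhibition: 0% = DMSO and -100% = potassium clavulanate positive control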
Conditions: S16 rat Schwann cells, PMP22 element beta-lactamase FRET, 24 h; ratio activity, negative = inhibition: at 38.3 µM (top of the series)
Procedure, shortened: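 Beta-lactamase reporter under a PMP22 intronic regulatory element in stable S16 rat Schwann cells; 24 h compound exposure. 460 nm blue signal normalized between DMSO (0%) and potassium clavulanate, with 535 nm FRET tracking viability; curves classed by r2 and response.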
Potency means the concentration at half of the fitted maximal effect.

Row | SMILES | ratio activity, negative = inhibition | Potency
1 | COc1cc2c(cc1OC)C(C(C(=O)N(CCc1ccc(OC)c(OC)c1OC)CCc1ccc(OC)c(OC)c1OC)c1ccccc1)=NCC2 (stereo not drawn) | -10.8% | –
2 | NCCCC[C@H](N[C@@H](CCc1ccccc1)C(=O)O)C(=O)N1CCC[C@H]1C(=O)O | 4.72% [at 17.1 µM] | –
3 | C#C[C@]1(O)CC[C@H]2[C@@H]3CCc4cc(OC5CCCC5)ccc4[C@H]3CC[C@@]21C | -11.3% | –
4 | COC1=CC(=O)C[C@@H](C)[C@]12Oc1c(Cl)c(OC)cc(OC)c1C2=O | -1.36% | –
5 | CN(C)CC/C=C1\c2ccccc2Sc2ccc(Cl)cc21 | -2.59% | –
6 | CC(C)=CCC1C(=O)N(c2ccccc2)N(c2ccccc2)C1=O | -12.9% | –
7 | CC(=O)Oc1ccc(C(=C2CCCCC2)c2ccc(OC(C)=O)cc2)cc1 | 6.78% | –
8 | NC(=O)C(=O)N/N=C/c1ccc([N+](=O)[O-])o1 | -0.651% | –
9 | CCN(CC)CCOc1ccc(C(O)(Cc2ccc(Cl)cc2)c2ccc(C)cc2)cc1 (stereo not drawn) | -36.8% | –
10 | O=S1(=O)c2cccc3cccc(c23)N1CCCN1CCN(c2ccc(F)cc2)CC1 | -2.31% (active) | –
11 | COc1cccc(CCc2ccccc2OCC(CN(C)C)OC(=O)CCC(=O)O)c1 (stereo not drawn) | -0.254% | –
12 | CC[N+](CC)(CCNC(=O)C(=O)NCC[N+](CC)(CC)Cc1ccccc1Cl)Cc1ccccc1Cl | 0.118% | –
13 | CN1CCC(=C2c3ccccc3Sc3ccccc32)CC1 | -5.41% | –
14 | Cc1cc(O)c(C(C)C)cc1Cl | 0.472% | –
15 | Cc1c(C)n(Cc2ccccc2)c2ccc(C(=O)OCCN(C)C)cc12 | -0.903% | –
16 | CCCCC1=NC2(CCCC2)C(=O)N1Cc1ccc(-c2ccccc2-c2nn[nH]n2)cc1 | 11.3% | –
17 | CCCCC(CC)CN=C(N)NC(N)=NCCCCCCN=C(N)NC(N)=NCC(CC)CCCC (stereo not drawn) | -17.3% | –
18 | CCCCCC=CCC=CCCCCCCCC(=O)OCC | -8.33% | –
19 | CCCCCCCCCCOCC(O)CN (stereo not drawn) | -4.5% | –
20 | CCOC(=O)OC(C)OC1=C(C(=O)Nc2ccccn2)N(C)S(=O)(=O)c2ccccc21 (stereo not drawn) | – | 8.91 µM (active)
21 | CCC(=O)c1c(O)cc(O)cc1O | -0.944% | –
22 | Cc1ncc(CSSCc2cnc(C)c(O)c2CO)c(CO)c1O | 1.49% | –
23 | CCOc1ccc2nc3cc(N)ccc3c(N)c2c1 | -0.826% | –
24 | O=C1OCCN1/N=C/c1ccc([N+](=O)[O-])o1 | 1.06% | –
25 | CCN(CC)CCOC(=O)C(c1ccccc1)C1CCCCC1 (stereo not drawn) | -17.7% | –
26 | CC(=O)N/N=C/c1ccc([N+](=O)[O-])o1 | 4.51% | –
27 | CC(C)(Oc1ccc(Cl)cc1)C(=O)O | 1.96% | –
28 | NC(=NCCCCCCN=C(N)/N=C(\N)Nc1ccc(Cl)cc1)/N=C(\N)Nc1ccc(Cl)cc1 | -17% | –
